In the library only some 0.99% were active in any assay of this set; here they are far more common.
BLM inh: Bloom syndrome helicase (human) inhibition | recombinant BLM DNA unwinding, fluorescence dequenching | 350,000 compounds, 0.2% hits | Potency, µM (top dose mostly 56.1 µM), for the others: top-dose activity change, negative = inhibition, usual class: inhibitors;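 note: plate controls were vehicle for no effect and no enzyme for full effect; nearly all actives have a fitted effect of over 35% in size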
FEN1 inh: blocks human flap endonuclease 1. 390,000 compounds, 0.35% hits. P39748. Recombinant FEN1 flap cleavage, fluorescence, 15 min. Potency, µM (series often up to 114 µM), inactives show top-dose activity change, negative = inhibition, actives largely listed as inhibitors; note: nearly all actives have a fitted effect of over 65% in size
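Enzyme 10 nM, 15 min RT preincubation with compound; start with substrate 50 nM final; reads at 0 and 15 min; qHTS titration, four-parameter Hill fit.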
WRN inhibitor: inhibitors of human WRN helicase; WRN helicase unwinding, fluorescent forked duplex, kinetic; AID 651768; Q14191; Potency, µM (top dose mostly 114 µM), for inactives: at the highest dose activity change, negative = inhibition, hits mostly inhibitors; 360,000 compounds, 0.46% hits; note: nearly all actives have a fitted effect of over 55% in size
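Primary qHTS, 1536-well format. 20 nM WRN + compound, 15 min RT; start with 100 nM forked fluorophore/quencher duplex, 2 mM ATP (final); kinetic read ex 525/em 598 nm.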
L3MBTL1 inh: L3MBTL1 (human) inhibition; Q9Y468; AlphaScreen L3MBTL1–H3K9me1 peptide binding; Potency, µM (highest dose often 57.1 µM), for inactives: at the highest dose activity, negative = inhibition, usual class: inhibitors; 230,000 compounds, 0.66% hits; note: nearly all actives have a fitted effect of over 60% in size
Target sequence (Q9Y468 whole entry, looked up): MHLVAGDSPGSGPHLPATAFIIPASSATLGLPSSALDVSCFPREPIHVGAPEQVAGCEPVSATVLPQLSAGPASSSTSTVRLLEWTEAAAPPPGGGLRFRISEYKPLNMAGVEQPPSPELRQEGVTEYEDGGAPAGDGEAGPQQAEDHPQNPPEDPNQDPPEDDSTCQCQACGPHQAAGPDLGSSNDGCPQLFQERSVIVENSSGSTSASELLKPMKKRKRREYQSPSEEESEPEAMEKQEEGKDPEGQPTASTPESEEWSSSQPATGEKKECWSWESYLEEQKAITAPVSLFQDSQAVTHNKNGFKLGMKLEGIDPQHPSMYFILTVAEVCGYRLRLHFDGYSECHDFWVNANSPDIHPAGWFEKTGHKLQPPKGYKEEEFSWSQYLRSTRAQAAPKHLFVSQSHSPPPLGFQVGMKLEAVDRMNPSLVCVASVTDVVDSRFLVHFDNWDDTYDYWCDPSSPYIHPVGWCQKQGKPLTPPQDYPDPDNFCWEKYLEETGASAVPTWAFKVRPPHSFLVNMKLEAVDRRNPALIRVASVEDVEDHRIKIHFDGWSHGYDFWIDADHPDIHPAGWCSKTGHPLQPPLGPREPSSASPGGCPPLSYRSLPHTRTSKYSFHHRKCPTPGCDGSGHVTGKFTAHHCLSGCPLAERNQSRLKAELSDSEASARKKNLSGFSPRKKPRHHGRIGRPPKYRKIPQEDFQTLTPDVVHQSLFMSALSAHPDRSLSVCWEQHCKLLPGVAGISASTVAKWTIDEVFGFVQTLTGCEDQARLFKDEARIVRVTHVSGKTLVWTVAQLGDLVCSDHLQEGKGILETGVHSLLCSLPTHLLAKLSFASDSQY
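Read-out is AlphaScreen signal from streptavidin donor and nickel chelate acceptor beads (10 ug/mL final each) bridging L3MBTL1 (50 nM) and biotinylated K9-monomethylated H3(1-15) peptide (75 nM), after 30 min compound exposure at room temperature.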
RECQ1 inh-1: blocks DNA unwinding by human RECQ1; P46063; RECQ1 DNA unwinding, red fluorescence kinetic read; Potency, µM (top dose mostly 57.3 µM), inactives show top-dose activity, negative = inhibition, actives largely listed as inhibitors; 240,000 compounds, 0.54% hits;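 note: plate controls were vehicle for no effect and no enzyme for full effect; nearly all actives have a fitted effect of over 30% in size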
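RECQ1T1 50 nM; forked duplex (20 bp + 30-nt ss tails) 200 nM, ATP 2 mM final; pH 8.0, 2 mM MgCl2, 2.5 ug/ml poly(dI-dC); 15 min compound preincubation; discontinuous kinetic read over 2 h at RT.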
RECQ1 inh conf: confirmation of human RECQ1 helicase inhibitors; shares compounds with RECQ1 inh-1; RECQ1 helicase DNA unwinding, fluorescence; Potency, µM (top dose mostly 229 µM), for inactives: at the top dose activity change, negative = inhibition, usual class: inhibitors; 610 compounds, 28% hits; AID 2708; note: nearly all actives have a fitted effect of over 45% in size
ADP FP counter: displaces ADP in a fluorescence polarization counter-screen for RECQ1 hits; shares compounds with RECQ1 inh-1; ADP fluorescence polarization displacement counterscreen; Potency, µM (titrated, usually from 228 µM), for inactives: top-dose activity change, negative = inhibition, hits mostly inhibitors; 530 compounds, 27% hits; AID 2711; note: nearly all actives have a fitted effect of over 45% in size
RECQ1 inh-2: confirmation of human RECQ1 helicase inhibitors | shares compounds with RECQ1 inh-1 | recombinant RECQ1 DNA unwinding, red fluorescence | Potency, µM (titrated, usually from 119 µM), inactives show at the highest dose activity, negative = inhibition, hits mostly inhibitors | 1,100 compounds, 15% hits; note: nearly all actives have a fitted effect of over 50% in size
* hit, by the source's call; [ ] = remark or other dose. Calls come from the whole dose curve; as a rule, active = well fitted curve in the direction sought with a large enough effect; inconclusive = small, poorly fitted or top-dose-only effect, or another doubt; inactive = no such curve, though single readings can be large; an effect the other way counts as inactive or inconclusive. Unless noted, % is set by controls: 0 for no effect and ±100 for the full control effect; potency is the fitted concentration of half-maximal effect.

Screening Cc1ccc(NC(=O)c2c3c(nc4ccccc24)CCC3)cc1S(=O)(=O)N(C)C returned BLM inh -12%, FEN1 inh -6%, WRN inhibitor -3%[11.6 µM], RECQ1 inh-1 inconclusive and RECQ1 inh-2 inconclusive.
For O=C1CCCC(O)=C1C(C#Cc1ccccc1)C1=C(O)CCCC1=O the results were BLM inh 2%, FEN1 inh 2%, WRN inhibitor inconclusive, L3MBTL1 inh 1% and RECQ1 inh-1 1%.
Screening COc1cc(/C=C2/C(=O)NN(c3ccc(F)cc3)C2=O)cc(Cl)c1O returned BLM inh 1%, FEN1 inh -12% and WRN inhibitor -10%.
For O=C(Cn1cnc2scc(-c3cccc([N+](=O)[O-])c3)c2c1=O)NCc1ccco1 the results were BLM inh -25%, FEN1 inh -31%, WRN inhibitor inconclusive, RECQ1 inh-1 25µM* and RECQ1 inh-2 inconclusive.
Cc1[nH][nH]c(=O)c1C(c1ccc(-c2ccc(Cl)c(Cl)c2)o1)c1c(C)[nH][nH]c1=O was read as BLM inh -26%, FEN1 inh -22%, WRN inhibitor 0%, RECQ1 inh-1 inconclusive and RECQ1 inh-2 inconclusive.
COc1cc(CCC(=O)OCC(=O)Nc2ccccc2C#N)cc(OC)c1OC was read as BLM inh -2%, FEN1 inh 19%, WRN inhibitor 0%, L3MBTL1 inh -14% and RECQ1 inh-1 -4%.
For Cn1c(SCC(=O)N/N=C/C=C/c2ccco2)nc2ccccc21 the results were BLM inh 1%, FEN1 inh inconclusive, WRN inhibitor inconclusive, L3MBTL1 inh 22µM*, RECQ1 inh-1 18µM* and RECQ1 inh conf inconclusive.
For C[n+]1cccc2c(Br)ccc([O-])c21 the results were BLM inh 20µM*, FEN1 inh 1%, WRN inhibitor -11%[11.6 µM], L3MBTL1 inh inconclusive, RECQ1 inh-1 32µM* and RECQ1 inh-2 -12%.
Screening Cc1cccc(OCC(=O)N(Cc2ccc(N(C)C)cc2)C2CCS(=O)(=O)C2)c1 (centres undefined) returned BLM inh -3%, FEN1 inh 8%, WRN inhibitor -14%, L3MBTL1 inh -15% and RECQ1 inh-1 inactive.
COc1ccc(C)cc1S(=O)(=O)Nc1ccccc1 was read as BLM inh -2%, FEN1 inh -6%, WRN inhibitor -1% and RECQ1 inh-1 -5%.
COCCn1c(C)cc(C(=O)COC(=O)c2ccc(NC(=O)CC#N)cc2)c1C was read as BLM inh -16%, FEN1 inh -6%, WRN inhibitor -31%, RECQ1 inh-1 32µM* and RECQ1 inh-2 -11%.
Screening CCCc1cc(=O)oc2cc(C)c(CN3CCCC3)c(O)c12 returned BLM inh 25µM*, FEN1 inh 50µM*, WRN inhibitor 40µM*, L3MBTL1 inh 8.9µM*, RECQ1 inh-1 13µM* and RECQ1 inh-2 inconclusive.
O=C(O)CC/C(=C\c1ccc(N2CCOCC2)c([N+](=O)[O-])c1)c1nc2ccccc2s1 was read as BLM inh -3%, FEN1 inh -14%, WRN inhibitor -3%, L3MBTL1 inh -14%, RECQ1 inh-1 inactive, RECQ1 inh conf inconclusive and ADP FP counter inconclusive.
`COc1ccc2cc(-c3[nH]ncc3CN3CCCN(c4ccccc4)CC3)ccc2c1` gave BLM inh -6%, FEN1 inh 2%, WRN inhibitor -11%, L3MBTL1 inh -15%, RECQ1 inh-1 inconclusive and RECQ1 inh-2 -23%.
Screening O=C(COC(=O)c1cncc(Br)c1)NCc1ccc(F)cc1 returned BLM inh -3%, FEN1 inh -15%, WRN inhibitor -4%, L3MBTL1 inh -4% and RECQ1 inh-1 -2%.
C=CCn1c(=O)[nH]c2cc(C(=O)N3CCN(c4ccc(C(C)=O)cc4)CC3)ccc2c1=O was read as BLM inh -25%, FEN1 inh -3%, WRN inhibitor inconclusive, RECQ1 inh-1 4.5µM*, RECQ1 inh conf inconclusive, ADP FP counter -2%[91.9 µM] and RECQ1 inh-2 inconclusive.
`CCN(CC)c1ccc(/C=N/NC(=S)NCc2ccccc2)cc1` gave BLM inh -8%, FEN1 inh 2%, WRN inhibitor 3%, L3MBTL1 inh -12%, RECQ1 inh-1 7.1µM*, RECQ1 inh conf -7%[114 µM] and ADP FP counter 7%[91.9 µM].
For O=C(O)CCC(=O)N1N=C(c2ccco2)CC1c1cccs1 (centres undefined) the results were BLM inh -2%, FEN1 inh 9%, WRN inhibitor -16%, L3MBTL1 inh 2%, RECQ1 inh-1 -4%, RECQ1 inh conf -4% and ADP FP counter 5%.
Screening CC(C)Sc1nc2sc3c(c2c(=O)n1-c1ccccc1)CCCC3 returned BLM inh -5% and FEN1 inh 9%.
`N#C/C(=C\c1ccc(O)c(O)c1)C(=O)N1CCCC1` gave BLM inh -9%, FEN1 inh -6%, WRN inhibitor 2%[11.6 µM], L3MBTL1 inh -2% and RECQ1 inh-1 2%.
`Cc1ccc(C)c2[nH]c(=O)c(CN(Cc3ccc4c(c3)OCO4)Cc3nnnn3Cc3ccco3)cc12` gave BLM inh -17%, FEN1 inh -1%, WRN inhibitor 2%, L3MBTL1 inh -6%, RECQ1 inh-1 22µM* and RECQ1 inh-2 -13%.
`COc1ccc(N(CC(=O)Nc2cccnc2)S(=O)(=O)c2ccccc2)cc1Cl` gave BLM inh -6%, FEN1 inh 7% and WRN inhibitor -19%.
Screening CCOC(=O)C1CCN(C(=O)c2cc3c(s2)-c2ccccc2OC3)CC1 returned BLM inh -2%, FEN1 inh 1%, WRN inhibitor -2% and L3MBTL1 inh 21%.
Screening COc1ccc(CN(C(=O)/C=C/c2ccco2)C2CCS(=O)(=O)C2)cc1 (centres undefined) returned BLM inh -24%, FEN1 inh -23%, WRN inhibitor -29%[57.1 µM], L3MBTL1 inh -26%, RECQ1 inh-1 inconclusive and RECQ1 inh-2 inconclusive.
COc1cccc(/C=C/C(=O)OCC(=O)NCc2ccco2)c1 was read as BLM inh -23%, FEN1 inh 1%, WRN inhibitor -21%, L3MBTL1 inh inconclusive, RECQ1 inh-1 inconclusive and RECQ1 inh-2 -13%.
